Screening results as filed in PubChem BioAssay.
USP7 block = inhibitors of human USP7 deubiquitinase; 0.3% of 47,000 active; Ubiquitin carboxyl-terminal hydrolase 7 (Homo sapiens), Q93009; inhibition, % at 20 µM; AID 1645854, 2021; purified USP7, Ub-rhodamine cleavage fluorescence
UCHL1 block = inhibitors of human UCHL1 deubiquitinase. Ubiquitin carboxyl-terminal hydrolase isozyme L1 (Homo sapiens), P09936. purified UCHL1, Ub-rhodamine cleavage fluorescence. inhibition, % at 20 µM. 0.2% of 47,000 active
Target sequence (P09936 whole entry, looked up): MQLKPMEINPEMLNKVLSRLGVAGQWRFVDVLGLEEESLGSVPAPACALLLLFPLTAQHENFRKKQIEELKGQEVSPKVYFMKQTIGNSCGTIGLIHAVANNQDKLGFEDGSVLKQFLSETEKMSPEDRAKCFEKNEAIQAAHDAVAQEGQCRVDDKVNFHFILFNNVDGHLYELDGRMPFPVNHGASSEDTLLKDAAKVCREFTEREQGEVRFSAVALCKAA
USP10 inh = inhibitors of human USP10 deubiquitinase; Ubiquitin carboxyl-terminal hydrolase 10 (Homo sapiens), Q14694; purified USP10, Ub-rhodamine fluorescence, 60 min; inhibition, % at 20 µM; 1.1% of 47,000 active; AID 1645856, 2021
USP8 inh = inhibitors of human USP8 deubiquitinase; purified USP8, Ub-rhodamine cleavage fluorescence, 30 min; Ubiquitin carboxyl-terminal hydrolase 8 (Homo sapiens), P40818; inhibition, % at 20 µM; 4.2% of 47,000 active
USP30 inh = inhibitors of human USP30 deubiquitinase; 5.3% of 47,000 active; purified USP30, Ub-rhodamine cleavage fluorescence; inhibition, % at 25 µM
USP17 inh = inhibitors of human USP17 deubiquitinase | AID 1645855, 2021 | purified USP17, Ub-rhodamine cleavage fluorescence, 3 h | 6.5% of 47,000 active | inhibition, % at 50 µM | Ubiquitin carboxyl-terminal hydrolase 17-like protein 5 (Homo sapiens), A8MUK1
The depositor's hits bear a star. Hits are enriched below; roughly 13% of the tested compounds scored in any of these assays. Cut-off read from the data, not from the text of the source: active = inhibition above about 30%; inactive = the rest.

SMILES	USP7 block	UCHL1 block	USP10 inh	USP8 inh	USP30 inh	USP17 inh
O=S1(=O)Cc2cnc(NCC3CC3)nc2[C@H]2CNC[C@H]21	4.6	4.8	2.4	13.3	13.2	10.5
CN1CCCC[C@@H]2N(C(=O)Cn3ccc(=O)[nH]c3=O)CCC[C@@]21C	1.9	0.0	3.2	2.2	30.8*	12.2
NC(=O)N1c2ccccc2[C@@H]2CNCC[C@H]21	0.7	-0.1	1.3	-1.0	-15.7	-38.4
O=C(O)C1Cc2cc([N+](=O)[O-])ccc2N2CCCCCC12 (configuration not stated)	-3.2	-0.7	-6.9	7.0	-75.5	19.5
CO[C@H]1/C=C/C=C\C=C\C[C@H](OC(=O)[C@@H](C)NC(=O)C2CCCCC2)[C@H](C)[C@@H](O)/C(C)=C\CCc2cc(O)cc(c2O)NC(=O)C1	0.1	2.8	-4.2	-3.9	-36.0	33.0*
Cc1ccc(CN2CC[C@@H]3[C@@H](CO[C@H]3CNc3ncccn3)C2)o1	-6.6	-8.1	-3.1	-134.8	-65.5	-31.2
CC1=CC2O[C@@H]3C[C@H]4OC(=O)/C=C\CCC5(C(=O)CO)OCC/C(=C\C(=O)OCC2(CC1)[C@]4(C)C31CO1)C5O (some centres not stated)	3.1	2.7	-1.7	-0.6	3.4	0.5
O=C1C=CC(O)C2C1CC13SSC4(CC5C(=O)C=CC(O)C5N4C1=O)C(=O)N23 (configuration not stated)	3.0	3.5	4.4	2.5	60.3*	-17.1
Cc1ccc(C)c(C2NCc3ccccc3-n3cccc32)c1 (configuration not stated)	9.7	7.9	2.4	14.2	9.9	7.0
CO/C1=C\C(C)=C\[C@@H](C)[C@@H](O)[C@H](C)C/C(C)=C/C=C/[C@H](OC)[C@@H]([C@@H](C)[C@@H](O)[C@H](C)[C@@]2(O)C[C@@H](OC(=O)/C=C/C(=O)NC3=C(O)CCC3=O)[C@H](C)[C@@H](C(C)C)O2)OC1=O	21.6	3.6	24.9	-7.1	-60.2	39.8*
C/C=C/C(O)C(C)(C)C1C\C=C/C=C\C=C\C(OC)Cc2nc(co2)C(=O)OC(C(C)(C)C(O)/C=C/C)C/C=C\C2OC2/C=C/C=C\c2nc(co2)C(=O)O1 (configuration not stated)	2.1	-14.5	-8.4	-201.5	-378.7	-47.9
C=C/C(=C/C(=O)C[C@H](C)C[C@@H](C)CC[C@H](O)[C@H](C)C(=O)CC(O)[C@H](C)[C@@H](C)OC(=O)C[C@@H](O)C1=C(C)C(=O)OC1=O)CC (some centres not stated)	77.5*	91.5*	80.8*	77.3*	54.0*	87.5*
Cc1cccc(OCC(=O)N2CCN(CC3CC4C=CC3C4)CC2)c1 (configuration not stated)	-4.6	-1.1	-0.7	-3.3	-9.7	2.7
O=C(Nc1nc2ccc([N+](=O)[O-])cc2s1)c1cccn(Cc2ccc(F)cc2)c1=O	-2.4	-4.3	0.1	0.6	-4.7	4.6
CC1CC[C@]2(NC1)O[C@H]1C[C@H]3[C@@H]4CC[C@H]5C[C@@H](O[C@@H]6O[C@H](CO)[C@H](O[C@@H]7O[C@H](CO)[C@@H](O)[C@H](O[C@@H]8OC[C@@H](O)[C@H](O)[C@H]8O)[C@H]7O[C@@H]7O[C@H](CO)[C@@H](O)[C@H](O)[C@H]7O)[C@H](O)[C@H]6O)CC[C@]5(C)[C@H]4CC[C@]3(C)[C@H]1[C@@H]2C (some centres not stated)	-6.1	-2.5	-10.7	-12.5	41.4*	62.3*
CN1CC[C@@H]2[C@H]1CCCCN2C(=O)COc1ccc(F)cc1	-9.6	-11.9	-4.3	-50.0	-31.7	-29.0
O=C(Nc1nc2ccccc2s1)c1cccn(Cc2cccc(Cl)c2)c1=O	-1.3	4.1	0.1	-0.1	-20.9	45.8*
CN1C(=O)[C@@]23C[C@]4([C@@]56C[C@]78SS[C@](CO)(C(=O)N7[C@@H]5Nc5ccccc56)N(C)C8=O)c5ccccc5N[C@@H]4N2C(=O)[C@]1(CO)SS3	6.6	3.2	3.6	0.9	67.9*	-32.2
O=C(Nc1nccs1)c1cccn(Cc2ccc(Cl)c(Cl)c2)c1=O	-0.3	-0.6	4.7	3.3	5.2	31.1*
Cc1ccn2c(=O)cc(COC(=O)C(O)(c3ccccc3)c3ccccc3)nc2c1	-18.1	-11.3	-2.2	-4.9	-22.7	-11.0
Oc1ccc2ccccc2c1CN1CC=C(c2ccccc2)CC1	8.1	-0.7	-0.3	34.9*	-13.5	11.5
